High-throughput results from PubChem.
KB-3-1 tox – KB-3-1 parental cell cytotoxicity | KB-3-1 viability, CellTiter-Glo ATP luminescence, 72 h | Potency, µM (top dose mostly 46.1 µM), usual class: cytotoxic | hit rate 1.4% among 400,000; note: nearly all actives have a fitted effect of over 60% in size
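Multi-concentration cytotoxicity screen in KB-3-1 cells grown in DMEM lacking phenol red with 10% FBS. After 72 h at 37 °C with compound, ATP-dependent luminescence was recorded.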
HT1080 IDH1KD tx – kills HT-1080 cells with IDH1 knockdown. hit rate 2% among 360,000. Potency, µM (top dose mostly 46.1 µM), actives largely listed as cytotoxic. HT-1080 IDH1 knockdown viability, ATP luminescence, 48 h
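After a 2 h attachment period, IDH1KD HT-1080 cells took pin-transferred compound for 48 h at 37 °C; ATP-based luminescence after 10 min room-temperature reagent incubation reported viability.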
MCF10A rereplic – inducers of DNA re-replication in MCF 10A breast cells | MCF 10A DNA re-replication, Hoechst nuclear intensity, 48 h | Potency, µM (top dose mostly 46.1 µM), actives largely listed as activators | hit rate 2.9% among 350,000; note: nearly all actives have a fitted effect of over 50% in size
KB-V1 MDR tox – kills drug-selected multidrug resistant KB-V1 cells; KB-V1 MDR cells viability, CellTiter-Glo, 72 h; Potency, µM (titrated, usually from 46.1 µM), hits mostly cytotoxic; hit rate 3.4% among 400,000; AID 1347076; note: nearly all actives have a fitted effect of over 60% in size
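Following 72 h at 37 degrees C with compound, KB-V1 cell viability was read by CellTiter-Glo luminescence, medium being phenol-red-free DMEM plus 10% FBS; concentration-response parameters came from normalized, curve-fitted qHTS data.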
HT1080-NT tox – kills 2HG-producing HT-1080-NT fibrosarcoma cells | Potency, µM (highest dose often 46.1 µM), hits mostly cytotoxic | HT-1080-NT fibrosarcoma viability, CellTiter-Glo ATP luminescence, 48 h | hit rate 1.6% among 360,000;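 note: NT is the 2HG producing partner of a matched IDH1 knockdown line; nearly all actives have a fitted effect of over 55% in size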
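750 cells/well, RPMI + 5% FBS; 2 h settle, compound pin-transfer, 48 h at 37 degrees C. CellTiter-Glo 10 min RT, luminescence. Normalized to DMSO and media-only wells.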
SW480 rereplic – inducers of DNA re-replication in SW480 colon cancer cells | SW480 DNA re-replication, Hoechst DNA content imaging, 48 h | Potency, µM (titrated, usually from 46.1 µM), actives largely listed as activators | hit rate 1.8% among 340,000 | AID 624297; note: nearly all actives have a fitted effect of over 55% in size
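Image-based read-out: total Hoechst fluorescence of nuclei (405 nm excitation, 500-530 nm emission), with hits raising the fraction of high-intensity nuclei. SW480 colon cells incubated 48 hr with compounds at 37 C.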
Each line names hits and unclear results; the compound was inactive in the other large screens; ! = not confirmed by another sample. The list is not random: actives were taken first. Their share in the collection is about 7.9%. Calls come from the whole dose curve; as a rule, active = well fitted curve in the direction sought with a large enough effect; inconclusive = small, poorly fitted or top-dose-only effect, or another doubt; inactive = no such curve, though single readings can be large; an effect the other way counts as inactive or inconclusive.

COCCN(C(=O)COC(=O)c1cccc2ccccc12)c1c(N)n(Cc2ccccc2)c(=O)[nH]c1=O	none
COc1ccc2c(c1)c(CC(=O)Nc1ccccc1OC)c(C)n2C(=O)c1ccc(Cl)cc1	KB-3-1 tox inconclusive, MCF10A rereplic 16µM, KB-V1 MDR tox inconclusive
CCOCCCNC(=O)C1CCN(S(=O)(=O)c2c(C)noc2/C=C\c2ccc(OC)cc2)CC1	KB-V1 MDR tox 18µM
CN(Cc1ccccc1)c1cc2c(c3c1ccn3C)C1CCC2C1 (stereo not given)	none (no result: MCF10A rereplic, SW480 rereplic)
Cn1ccc2cc(-c3ccc4ncnc(NCc5cccs5)c4c3)ccc21	KB-3-1 tox 18.4µM, MCF10A rereplic 11.6µM, KB-V1 MDR tox inconclusive, SW480 rereplic inconclusive (no result: HT1080 IDH1KD tx, HT1080-NT tox)
CN(C)c1ccc(CC(=O)N2CCCC(c3cc(C(=O)Nc4ccc(F)c(Cl)c4)no3)C2)cc1 (stereo not given)	KB-3-1 tox inconclusive, HT1080 IDH1KD tx inconclusive, KB-V1 MDR tox 21µM (no result: MCF10A rereplic, SW480 rereplic)
CCOC(=O)c1ccc(NC(=O)CCc2nc(-c3cccc(C)c3)no2)cc1	KB-3-1 tox inconclusive, MCF10A rereplic inconclusive, KB-V1 MDR tox 21µM
COc1cccc(NC(=O)C2CCC(CNS(=O)(=O)c3csc(C(N)=O)c3)CC2)c1 (stereo not given)	none (no result: HT1080 IDH1KD tx, MCF10A rereplic, HT1080-NT tox, SW480 rereplic)
COc1ccc(CN(C)C(=O)COC(=O)c2ccc(-c3ccccc3)cc2)c(OC)c1OC	none
N=c1c2c(ncn1CCCO)Oc1c(ccc3ccccc13)C2c1ccccc1 (stereo not given)	KB-3-1 tox inconclusive, MCF10A rereplic inconclusive, KB-V1 MDR tox 16.4µM, HT1080-NT tox inconclusive, SW480 rereplic inconclusive
O=S(=O)(Nc1cccc(S(=O)(=O)N2CCCCC2)c1)c1ccc(Cl)s1	none
O=C(Nc1ccccc1)c1cccc(NC(=O)c2ccco2)c1	KB-V1 MDR tox inconclusive
COC(=O)NC(=S)Nc1ccc(Oc2ccc(Cl)cc2Cl)c(Cl)c1	KB-3-1 tox 15µM, HT1080 IDH1KD tx 21µM, MCF10A rereplic inconclusive, KB-V1 MDR tox inconclusive, HT1080-NT tox 16µM, SW480 rereplic inconclusive
CC(=O)Nc1ccc(S(=O)(=O)Nc2ccc(S(=O)(=O)N3CCCCCC3)cc2)cc1	none
Cc1oc(-c2ccc(Cl)cc2)nc1CS(=O)CC(=O)NCCN1CCCCCC1 (stereo not given)	SW480 rereplic inconclusive
O=C(CSc1ccsc1[N+](=O)[O-])NCc1ccccc1	KB-3-1 tox 5.8µM, KB-V1 MDR tox inconclusive
Cc1ccc(NC(=O)c2c(C)nn(-c3ccccc3)c2Cl)cc1	none
Cc1ccc2nc(N/C(N)=N/S(=O)(=O)c3ccc([N+](=O)[O-])cc3)nc(C)c2c1	none
Cc1cc(S(=O)(=O)Nc2cccc(-c3ccc(N4CCOCC4)nn3)c2)c(C)cc1Cl	KB-V1 MDR tox inconclusive (no result: HT1080 IDH1KD tx, MCF10A rereplic, HT1080-NT tox, SW480 rereplic)
CCOC(=O)N(O)c1ccc(C=Cc2ccccc2)cc1	KB-3-1 tox inconclusive, MCF10A rereplic inconclusive, KB-V1 MDR tox 21µM, SW480 rereplic 12µM
O=C(NNC(=S)NC(=O)c1ccccc1Cl)c1cccc([N+](=O)[O-])c1	KB-3-1 tox inconclusive, MCF10A rereplic inconclusive
N=c1sccn1CC(=O)Nc1ccccc1Cc1ccccc1	KB-V1 MDR tox inconclusive
CCOc1ccc(S(=O)(=O)N2CCc3ccccc3C2)cc1	none
CC(C)(C)NC(=O)CSc1ncnc2c1nnn2Cc1ccccc1Cl	HT1080 IDH1KD tx inconclusive, MCF10A rereplic 14.6µM, HT1080-NT tox inconclusive, SW480 rereplic inconclusive
O=C(CCCN1C(=O)c2cccnc2Oc2ccc(Cl)cc21)NCc1ccc(F)cc1	none (no result: HT1080 IDH1KD tx, MCF10A rereplic, HT1080-NT tox, SW480 rereplic)
O=C(Cc1ccccc1)NNc1c2ccccc2nc2ccccc12	none
COc1cc([N+](=O)[O-])ccc1NC(=S)NCc1ccccn1	none
COc1ccc2sc(-c3ccc(N(C)C)cc3)c(C#CCCO)c2c1	KB-3-1 tox inconclusive, HT1080 IDH1KD tx inconclusive, MCF10A rereplic inconclusive, KB-V1 MDR tox inconclusive, HT1080-NT tox 16.4µM, SW480 rereplic 4.11µM
COc1ccc2c(c1)c(CC(=O)Nc1ccc(C(C)=O)cc1)c(C)n2C(=O)c1ccc(Cl)cc1	KB-V1 MDR tox inconclusive
